The whole screen tested about 150,000 compounds, of which about 540 (0.36%) showed an effect of 50% or more. The sample holds strong results, similar compounds and a random draw of the others, so the mix is not that of the screen.

As usually defined, the % Inhibition is the change of the read-out against control, counted positive when it falls.

This test has as its system Plasmodium falciparum. Kind of test: Primary screen in NF54 nanoGlo assay, in single point, at 2uM, 72h; a lower Z score goes with more inhibition. Format: functional, Erythrocyte. The following applies: timepoint 72 hour.
Regarding `CCN1CCN(c2cccc(NC(=O)c3cc(F)cc4c(=O)c5cc(F)ccc5[nH]c34)c2)CC1`, the “% Inhibition” value is on record as 95% and the Z score is on record as -17.54.
With `CCO[C@H]1CN(C(=O)Cc2nc(C)sc2C)C[C@@H]1O`, the “% Inhibition” value is 0% and the Z score was found to be 0.05.
In the case of `C[C@@H](C(=O)Nc1nnc[nH]1)c1ccc2c(c1)[nH]c1ccc(Cl)cc12`, the “% Inhibition” value is recorded as -7% and the Z score came to 0.71.
For the compound `CC(C)c1cc(=O)[nH]c(-n2nc(C3CC3)cc2NC(=O)c2ccccc2C(F)(F)F)n1`, the “% Inhibition” value is recorded as 18% and the Z score is listed as -3.33.
For `O=C(CCn1c(=O)[nH]c2ccsc2c1=O)NCc1ccccc1`, the “% Inhibition” value is 59% and the Z score was -1.7.
Regarding `CC(C)(C)CN(CC(=O)O)C(=O)Cc1ccccc1F`, the “% Inhibition” value is recorded as -9% and the Z score was 1.82.
Turning to `O=C(Cc1ccc(N(Cc2cccc(F)c2)C(=O)C2CCCC2)cc1)NCCN1CCCCC1`, the “% Inhibition” value turned out to be 59% and the Z score was -9.89.
Regarding `COc1ccc(C(=O)c2oc3ccccc3c2NC(=O)c2csnn2)cc1Cl`, the “% Inhibition” value is recorded as -18% and the Z score came to 1.56.
Consider `COc1cc(C(=O)NCc2cccnc2)ccc1OCC(=O)Nc1cccc(C(F)(F)F)c1`, for which the “% Inhibition” value worked out at 3% and the Z score is listed as -0.33.
Consider `COc1ccc(C(=O)N[C@H]2CCN(c3cc(-c4ccc(Cl)cc4)n[nH]3)C2)c(C)c1`, for which the “% Inhibition” value is on record as -20% and the Z score was found to be 2.
Take `CCCc1nc(NC[C@H]2CC[C@H](CO)CC2)no1`: the “% Inhibition” value is on record as -12% and the Z score is listed as 1.18.
The like results for `COc1ccc(N(Cc2c(C)noc2C)Cc2c(C)noc2C)cc1` were, in that order, -5% and 0.44.
With `Fc1cc(Br)cnc1CN1CCC[C@H]1c1ncn[nH]1`, the “% Inhibition” value is 19% and the Z score was determined as -2.4.
For `CCn1cnc2c(N3CCC[C@H](CC(C)(C)C(N)=O)C3)ncnc21`, the “% Inhibition” value is on record as 8% and the Z score came out at -1.51.
In the case of `Cc1ccn2c(C(=O)NCc3cc(F)ccc3C)nnc2n1`, the “% Inhibition” value is given as -17% and the Z score was found to be 3.23.
As to `CCn1cc(-c2cccc(C(=O)N[C@@H](C)c3nc(C)sc3C)c2)cn1`, the “% Inhibition” value is on record as -4% and the Z score is reported as 0.85.
For `C[C@@H](c1cccnc1)N(C)Cc1nc2c(s1)CCC2` the same measures were -18% and 3.45.
Consider `Cc1ccc(CNC[C@H](O)c2cccnc2)c(Br)c1`, for which the “% Inhibition” value is given as 7% and the Z score worked out at -0.68.
Turning to `Cc1ccc(S(=O)(=O)Nc2c(S(=O)(=O)c3ccc(C)cc3)c3nc4ccccc4nc3n2CCC(C)C)cc1`, the “% Inhibition” value turned out to be 85% and the Z score is -10.94.
Turning to `O=C(Nc1cccc(C(F)(F)F)c1)C1(F)C(F)(F)C(F)(F)C(F)(F)C(F)(F)C1(F)F`, the “% Inhibition” value came out at 2% and the Z score is given as -0.22.
The like results for `COc1ncc(C(=O)NCCCn2ccnc2)cn1` were, in that order, -14% and 1.29.
With `Nc1nc(-c2ccccc2)c2cc3c(nn12)C[C@H](c1ccc(F)cc1)CC3=O`, the “% Inhibition” value is given as 57% and the Z score was 0.5.
As to `CC(C)Cc1ccc(CN2CCN([C@H]3CCNC3)CC2)s1`, the “% Inhibition” value is -6% and the Z score was 0.81.
The like results for `COC(=O)C1(NC(=O)OC(C)(C)C)CC(CN2CCN(C)CC2)C1` (stereo not given) were, in that order, 10% and -2.05.
The like results for `Cc1cc(C)nc(NC[C@H](O)COc2ccc(F)cc2)n1` were, in that order, 5% and -0.6.
For `CC(C)ONC(=O)CCc1cccc(O)c1` the same measures were -11% and 1.21.
With `C[N+]12CCCC[C@@H]1[C@H](COC(=O)c1ccccc1Cl)CCC2` (stereo not given in full), the “% Inhibition” value was 7% and the Z score turned out to be -0.65.
`COCCNC(=O)CCc1cn(-c2ccccc2)nc1-c1ccc2c(c1)OCO2`: the “% Inhibition” value is on record as -10% and the Z score stood at 1.35.
As to `CN(C)C1(CNc2ncc(F)cn2)CCCC1`, the “% Inhibition” value is -3% and the Z score amounted to 0.48.
Consider `CC(=O)c1cccc(NC(=O)N2CCC3(CCC3)C2)c1`, for which the “% Inhibition” value was -6% and the Z score is 1.19.
On to `Cc1cc2c(=O)c(C(=O)c3ccncc3)cn(CC(=O)NC3CCCCC3)c2cc1F`, for which the “% Inhibition” value is given as -1% and the Z score is recorded as 0.12.
With `CCOC(=O)c1nsc(Cl)c1Cl`, the “% Inhibition” value is given as 4% and the Z score stood at -0.44.
On to `Cc1ccc2c(C(=O)N3CCCCC3)cc(-c3cncnc3)nc2c1C`, for which the “% Inhibition” value worked out at 3% and the Z score was -0.37.
On to `Cc1nc(CNc2ccc(S(=O)(=O)CCO)cc2)cs1`, for which the “% Inhibition” value is listed as -22% and the Z score is 4.06.
Regarding `O=C(N[C@H]1CCc2[nH]c3ccc(Br)cc3c2C1)c1ccc(Cl)c(Cl)c1`, the “% Inhibition” value is reported as -9% and the Z score was determined as 1.26.
In the case of `CC(C)[C@@H]1CC[C@H](C)C[C@H]1OC(=O)Cn1cc(-c2ccc(Cl)cc2)[n+]2c1CCC2`, the “% Inhibition” value was determined as 79% and the Z score came out at -6.99.
On to `O=C(Nc1nncs1)c1occc1-c1ccccc1`, for which the “% Inhibition” value is -6% and the Z score is listed as 0.51.
For `CCn1c(-c2cc(NC(=O)c3cc(C)cc(C)c3)[nH]n2)cc2ccc(OC)cc21` the same measures were 17% and -1.96.
Consider `COc1ccc([C@@H](CC(=O)NCc2ccc(F)cc2)c2c[nH]c3ccccc23)c(OC)c1`, for which the “% Inhibition” value was 3% and the Z score came to -0.42.
Take `CC[C@@]1(C)CCCN(C(=O)Cc2c(C)noc2Cl)C1`: the “% Inhibition” value is given as 85% and the Z score is listed as -13.67.
